Records with an inconclusive call do not appear. Calls of active or inactive are those of the source. Rule for the calls, unless noted: active = hit-call score of the fitted dose curve at least 0.9, where 1 is the maximum; inactive = score below 0.9.
What was measured:
[1] = target: Nuclear receptor subfamily 4 group A member 2 (Homo sapiens) (UniProt P43354); experiment: ATG_NURR1_TRANS: Attagene TRANS-FACTORIAL HepG2 Assay for human Nuclear Receptor Related Protein 1 (NURR1) (AID 2282985; active = hit-call score of the fitted dose curve at least 0.9, where 1 is the maximum); conditions: HepG2 Attagene TRANS reporter, mRNA readout
Chain of Nuclear receptor subfamily 4 group A member 2 (Homo sapiens) (P43354 whole entry, looked up, the tested form may be a part): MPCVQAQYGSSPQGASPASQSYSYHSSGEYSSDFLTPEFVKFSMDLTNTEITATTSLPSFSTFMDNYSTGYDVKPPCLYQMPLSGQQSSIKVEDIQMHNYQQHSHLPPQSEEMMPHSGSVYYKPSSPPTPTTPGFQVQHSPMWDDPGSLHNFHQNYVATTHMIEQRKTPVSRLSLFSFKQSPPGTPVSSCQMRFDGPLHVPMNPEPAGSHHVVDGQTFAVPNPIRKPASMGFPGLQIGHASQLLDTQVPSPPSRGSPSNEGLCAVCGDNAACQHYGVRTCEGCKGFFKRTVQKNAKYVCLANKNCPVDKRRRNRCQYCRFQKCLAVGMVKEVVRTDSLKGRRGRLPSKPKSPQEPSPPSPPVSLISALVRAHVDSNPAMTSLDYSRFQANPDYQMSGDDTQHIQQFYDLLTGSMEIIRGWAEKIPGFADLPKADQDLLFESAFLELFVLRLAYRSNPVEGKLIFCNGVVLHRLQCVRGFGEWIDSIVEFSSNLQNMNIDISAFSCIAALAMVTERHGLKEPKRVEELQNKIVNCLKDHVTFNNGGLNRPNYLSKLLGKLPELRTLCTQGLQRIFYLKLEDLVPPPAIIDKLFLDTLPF
How it was run: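 Measures transcriptional activation by an exogenous NR-Gal4 chimera in transfected HepG2 liver cells. After 24 h, reporter RNA is reverse-transcribed, amplified and resolved by capillary electrophoresis; DMSO defines baseline.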

[2] = target: Transcriptional activator Myb (Homo sapiens) (UniProt P10242); experiment: ATG_Myb_CIS: Attagene CIS-FACTORIAL HepG2 Assay for human Myeloblastosis (Myb) Proto-Oncogene Transcription Factor (AID 2282986); conditions: HepG2 Attagene CIS-FACTORIAL Myb reporter transcription; actives raise or lower the signal
Chain of Transcriptional activator Myb (Homo sapiens) (P10242 whole entry, looked up): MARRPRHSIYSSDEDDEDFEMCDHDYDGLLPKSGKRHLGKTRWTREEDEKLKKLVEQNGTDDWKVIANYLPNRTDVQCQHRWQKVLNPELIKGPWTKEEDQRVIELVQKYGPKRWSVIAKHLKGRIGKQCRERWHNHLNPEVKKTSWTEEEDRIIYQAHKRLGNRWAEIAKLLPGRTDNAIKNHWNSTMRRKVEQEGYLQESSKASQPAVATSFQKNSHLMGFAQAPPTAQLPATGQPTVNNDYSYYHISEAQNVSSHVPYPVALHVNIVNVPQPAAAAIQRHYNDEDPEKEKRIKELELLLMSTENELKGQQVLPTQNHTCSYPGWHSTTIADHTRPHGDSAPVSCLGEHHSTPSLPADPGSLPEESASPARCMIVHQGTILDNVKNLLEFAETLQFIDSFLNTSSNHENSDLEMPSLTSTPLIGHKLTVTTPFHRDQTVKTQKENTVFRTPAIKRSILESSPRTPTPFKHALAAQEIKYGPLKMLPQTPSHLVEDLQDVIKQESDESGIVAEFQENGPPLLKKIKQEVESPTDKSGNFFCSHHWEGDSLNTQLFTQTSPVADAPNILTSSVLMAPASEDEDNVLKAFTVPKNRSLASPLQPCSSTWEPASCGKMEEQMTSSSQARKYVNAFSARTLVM
How it was run: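 After 24 h of compound dosing, total RNA from transfected HepG2 cells is reverse-transcribed and the reporter sequences amplified, labeled and separated by capillary electrophoresis. Values come from bidirectional fitting against DMSO.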

[3] = target: Nuclear respiratory factor 1 (Homo sapiens) (UniProt Q16656); experiment: ATG_NRF1_CIS: Attagene CIS-FACTORIAL HepG2 Assay for human Nuclear Respiratory Factor 1 (NRF1) Orphan Gene (AID 2282987); conditions: HepG2 NRF1 cis-element reporter, Attagene multiplex; actives raise or lower the signal
Chain of Nuclear respiratory factor 1 (Homo sapiens) (Q16656 whole entry, looked up): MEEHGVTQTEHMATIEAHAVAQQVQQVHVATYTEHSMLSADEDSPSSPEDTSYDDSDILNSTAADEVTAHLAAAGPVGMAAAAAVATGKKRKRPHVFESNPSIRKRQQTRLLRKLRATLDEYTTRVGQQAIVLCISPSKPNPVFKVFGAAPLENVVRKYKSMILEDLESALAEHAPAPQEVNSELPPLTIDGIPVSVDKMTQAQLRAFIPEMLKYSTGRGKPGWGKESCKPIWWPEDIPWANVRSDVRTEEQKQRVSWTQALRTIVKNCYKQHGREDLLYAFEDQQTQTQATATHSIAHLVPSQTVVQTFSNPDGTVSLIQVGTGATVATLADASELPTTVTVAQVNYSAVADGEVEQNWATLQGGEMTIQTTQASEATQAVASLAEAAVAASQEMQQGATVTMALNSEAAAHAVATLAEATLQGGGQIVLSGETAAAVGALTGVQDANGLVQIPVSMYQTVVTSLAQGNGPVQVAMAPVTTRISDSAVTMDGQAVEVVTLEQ
How it was run: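 Measured: fluorescent reporter-specific RT-PCR products from transfected HepG2 cells, separated by capillary electrophoresis. Exposure lasted 24 h. Analysis used bidirectional curve fitting with DMSO as negative control.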

[4] = ATG_NFI_CIS: Attagene CIS-FACTORIAL HepG2 Assay for human Nuclear Factor I (NFI) (AID 2282989); conditions: HepG2 cis-regulatory reporter, NFI response element transcription; actives raise or lower the signal
How it was run: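 HepG2 cells transiently transfected with cis-element-driven multiplexed reporter transcription units, dosed for 24 h. Reporter mRNA quantified by RT-PCR, fluorescent labelling, HpaI digestion and capillary electrophoresis; bidirectional fit versus DMSO baseline.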

[5] = target: Myc proto-oncogene protein (Homo sapiens) (UniProt P01106); experiment: ATG_Myc_CIS: Attagene CIS-FACTORIAL HepG2 Assay for human Myelocytomatosis (Myc) Proto-Oncogene Transcription Factor (AID 2282990); conditions: HepG2, Attagene cis-reporter transcription factor activity; actives raise or lower the signal
Chain of Myc proto-oncogene protein (Homo sapiens) (P01106 whole entry, looked up): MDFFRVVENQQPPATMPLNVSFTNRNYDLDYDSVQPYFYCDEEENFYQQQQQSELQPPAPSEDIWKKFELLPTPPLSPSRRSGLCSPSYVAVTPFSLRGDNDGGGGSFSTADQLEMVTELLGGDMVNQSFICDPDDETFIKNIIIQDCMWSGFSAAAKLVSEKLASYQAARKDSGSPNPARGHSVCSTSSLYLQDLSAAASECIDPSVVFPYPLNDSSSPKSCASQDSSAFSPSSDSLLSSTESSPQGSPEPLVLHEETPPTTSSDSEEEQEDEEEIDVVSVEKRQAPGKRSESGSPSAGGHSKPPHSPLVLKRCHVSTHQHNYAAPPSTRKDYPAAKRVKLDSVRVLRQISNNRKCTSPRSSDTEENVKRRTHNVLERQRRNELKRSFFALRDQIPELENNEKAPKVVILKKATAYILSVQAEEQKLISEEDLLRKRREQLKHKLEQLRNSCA
How it was run: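 HepG2, transient MRTU transfection (cis promoters, endogenous TFs); 24 h dosing; TriZol RNA → oligo(dT) RT → PCR → 6-FAM primer extension → HpaI cut → CE. Bidirectional fit vs DMSO.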

[6] = ATG_NF_kB_CIS: Attagene CIS-FACTORIAL HepG2 Assay for human Nuclear Factor Kappa B (NF-kB) (AID 2282991); conditions: HepG2 Attagene cis-factorial NF-kB reporter mRNA; actives raise or lower the signal
How it was run: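 Fluorescence of labelled RT-PCR products separated by capillary electrophoresis gives reporter mRNA levels from transfected HepG2 cells exposed 24 h; values are fitted in both directions relative to DMSO.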

[7] = ATG_NRF2_ARE_CIS: Attagene CIS-FACTORIAL HepG2 Assay for human Nuclear Factor Erythroid 2 Related Factor 2 (NFR2) response to Antioxidant Response Elements (ARE) (AID 2282992); conditions: HepG2 Attagene ARE/NRF2 reporter, transcription factor activity; actives raise or lower the signal
How it was run: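 Using transiently transfected HepG2 cells exposed for 24 h, reporter mRNA levels were determined by RT-PCR with fluorescent primer extension and capillary electrophoresis, analysed for gain or loss of signal against DMSO.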

[8] = ATG_Oct_MLP_CIS: Attagene CIS-FACTORIAL HepG2 Assay for human Octamer-Binding Transcription Factor (Oct) (AID 2282993); conditions: HepG2 Attagene cis-factorial Oct reporter, mRNA; actives raise or lower the signal
How it was run: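 HepG2 cells transiently transfected with cis-promoter-driven multiplexed reporter transcription units, dosed for 24 h. Reporter mRNA quantified by RT-PCR, fluorescent labelling, HpaI digestion and capillary electrophoresis; bidirectional fits versus DMSO baseline.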

[9] = target: Cellular tumor antigen p53 (Homo sapiens) (UniProt P04637); experiment: ATG_p53_CIS: Attagene CIS-FACTORIAL HepG2 Assay for human p53 Transcription Factor (AID 2282994); conditions: HepG2 p53 cis-element reporter, Attagene mRNA; actives raise or lower the signal
Chain of Cellular tumor antigen p53 (Homo sapiens) (P04637 whole entry, looked up, the tested form may be a part): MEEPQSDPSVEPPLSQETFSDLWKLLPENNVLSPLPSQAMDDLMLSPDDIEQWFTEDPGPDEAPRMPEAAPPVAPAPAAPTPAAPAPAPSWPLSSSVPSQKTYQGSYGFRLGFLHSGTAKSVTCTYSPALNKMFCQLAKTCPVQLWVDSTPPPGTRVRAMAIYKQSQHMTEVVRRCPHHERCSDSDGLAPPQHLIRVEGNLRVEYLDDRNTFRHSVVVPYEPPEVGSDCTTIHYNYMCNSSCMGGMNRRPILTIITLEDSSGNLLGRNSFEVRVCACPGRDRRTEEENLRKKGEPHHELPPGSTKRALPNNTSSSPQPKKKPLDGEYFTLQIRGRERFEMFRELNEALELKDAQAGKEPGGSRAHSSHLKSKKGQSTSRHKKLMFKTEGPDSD
How it was run: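 In HepG2 cells, reporter transcription units under cis-regulatory promoters were transiently introduced. Following 24 h treatment, RNA was processed to labelled, digested cDNA fragments read by capillary electrophoresis; fitting was bidirectional versus DMSO.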

[10] = BSK_3C_TissueFactor: BioMAP Diversity Plus: 3C Assay for Tissue Factor Biomarker Activity (AID 2282997); conditions: BioMAP 3C HUVEC, tissue factor biomarker readout; actives raise or lower the signal
How it was run: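 Tissue factor on primary human umbilical vein endothelium was read by ELISA 24 h after dosing, gain or loss relative to DMSO. Cytotoxicity ran alongside via SRB (0.1%, TCA-fixed, 560 nm).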

[11] = BSK_3C_uPAR: BioMAP Diversity Plus: 3C Assay for Urokinase-type plasminogen activator receptor (uPAR) Biomarker Activity (AID 2282998); conditions: BioMAP 3C HUVEC, uPAR biomarker ELISA; actives raise or lower the signal
How it was run: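 Human umbilical vein endothelial primary cells were exposed to test chemical for 24 h. Cell-surface uPAR was then quantified by ELISA, and responses were fitted bidirectionally against DMSO as negative control and baseline.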

[12] = BSK_3C_VCAM1: BioMAP Diversity Plus: 3C Assay for Vascular cell adhesion molecule 1 (VCAM1) Biomarker Activity (AID 2282999); conditions: BioMAP 3C HUVEC, VCAM1 ELISA, cytokine-stimulated; actives raise or lower the signal
How it was run: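 Activity fitted in both directions relative to DMSO, with ELISA measurement of the surface marker on primary HUVEC (3C) at 24 h post-treatment; parallel SRB staining (0.1% SRB, TCA-fixed, 560 nm) flagged overt cytotoxicity.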

[13] = BSK_4H_Eotaxin3: BioMAP Diversity Plus: 4H Assay for Eotaxin 3 Biomarker Activity (AID 2283000); conditions: primary human endothelial cells (HUVEC); actives raise or lower the signal
How it was run: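 Human umbilical vein endothelial cells (BSK_4H system) dosed with test chemical; Eotaxin-3 (CCL26) measured by ELISA 24 h after dosing. Bidirectional curve fitting relative to DMSO negative control as baseline.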

[14] = target: human Peroxisome Proliferator-activated Receptor delta (PPARd), PPARD (gene 5467) (UniProt Q03181); experiment: ATG_PPARd_TRANS: Attagene TRANS-FACTORIAL HepG2 Assay for human Peroxisome Proliferator-activated Receptor delta (PPARd) (AID 2283002; active = hit-call score of the fitted dose curve at least 0.9, where 1 is the maximum)
Chain of human Peroxisome Proliferator-activated Receptor delta (PPARd), PPARD (gene 5467) (Q03181 whole entry, looked up, the tested form may be a part): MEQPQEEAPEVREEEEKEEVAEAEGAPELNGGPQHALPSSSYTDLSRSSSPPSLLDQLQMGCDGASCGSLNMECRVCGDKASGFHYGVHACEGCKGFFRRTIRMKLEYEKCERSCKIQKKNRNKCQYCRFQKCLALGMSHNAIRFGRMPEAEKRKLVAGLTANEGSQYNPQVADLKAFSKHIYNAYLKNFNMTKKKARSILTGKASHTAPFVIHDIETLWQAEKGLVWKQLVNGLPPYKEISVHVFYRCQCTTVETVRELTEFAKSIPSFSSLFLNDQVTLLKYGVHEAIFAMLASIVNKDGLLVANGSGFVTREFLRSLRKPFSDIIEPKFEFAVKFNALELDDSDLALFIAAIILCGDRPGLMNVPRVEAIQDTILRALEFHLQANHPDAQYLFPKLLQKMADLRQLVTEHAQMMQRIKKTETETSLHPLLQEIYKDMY
How it was run: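 Transient HepG2 transfection (multiple GAL4-UAS RTUs, chimeric receptor-Gal4); 24 h dosing; total RNA → oligo(dT) RT → PCR → 6-FAM primer extension → HpaI cut → CE. Positive direction vs DMSO.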

[15] = read-out: Intercellular Adhesion Molecule 1 (ICAM1), ICAM1 (gene 3383); experiment: BSK_3C_ICAM1: BioMAP Diversity Plus: 3C Assay for Intercellular Adhesion Molecule 1 (ICAM1) Biomarker Activity (AID 2283003); conditions: primary human endothelial cells (HUVEC); actives raise or lower the signal
How it was run: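 Using DMSO as baseline, bidirectional curve fitting was applied to ICAM-1 ELISA signals from HUVEC in the 3C system, measured 24 h after compound addition.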

[16] = target: human Retinoic Acid Receptor beta (RARb), RARB (gene 5915) (UniProt P10826); experiment: ATG_RARb_TRANS: Attagene TRANS-FACTORIAL HepG2 Assay for human Retinoic Acid Receptor beta (AID 2283004; active = hit-call score of the fitted dose curve at least 0.9, where 1 is the maximum)
Chain of human Retinoic Acid Receptor beta (RARb), RARB (gene 5915) (P10826 whole entry, looked up, the tested form may be a part): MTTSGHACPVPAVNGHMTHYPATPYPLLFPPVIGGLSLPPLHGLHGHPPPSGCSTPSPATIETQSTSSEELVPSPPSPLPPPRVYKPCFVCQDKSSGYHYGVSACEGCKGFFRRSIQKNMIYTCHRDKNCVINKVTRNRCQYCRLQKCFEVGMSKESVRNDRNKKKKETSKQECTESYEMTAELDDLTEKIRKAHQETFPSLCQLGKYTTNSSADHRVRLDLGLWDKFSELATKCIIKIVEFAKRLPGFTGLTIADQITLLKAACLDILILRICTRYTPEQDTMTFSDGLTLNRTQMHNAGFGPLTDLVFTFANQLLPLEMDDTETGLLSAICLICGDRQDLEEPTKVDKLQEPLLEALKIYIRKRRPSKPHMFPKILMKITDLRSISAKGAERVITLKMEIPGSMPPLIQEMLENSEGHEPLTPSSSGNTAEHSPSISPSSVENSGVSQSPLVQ
How it was run: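 Induction of reporter mRNA from a chimeric RARb-Gal4 construct was measured by RT-PCR, FAM labelling, HpaI digestion and capillary electrophoresis. Measurements followed 24 h compound treatment of transiently transfected human HepG2 liver cells, with DMSO as baseline.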

[17] = target: Retinoic acid receptor alpha (Homo sapiens) (UniProt P10276); experiment: ATG_RARa_TRANS: Attagene TRANS-FACTORIAL HepG2 Assay for human Retinoic Acid Receptor alpha (RARa) (AID 2283005; active = hit-call score of the fitted dose curve at least 0.9, where 1 is the maximum)
Chain of Retinoic acid receptor alpha (Homo sapiens) (P10276 whole entry, looked up, the tested form may be a part): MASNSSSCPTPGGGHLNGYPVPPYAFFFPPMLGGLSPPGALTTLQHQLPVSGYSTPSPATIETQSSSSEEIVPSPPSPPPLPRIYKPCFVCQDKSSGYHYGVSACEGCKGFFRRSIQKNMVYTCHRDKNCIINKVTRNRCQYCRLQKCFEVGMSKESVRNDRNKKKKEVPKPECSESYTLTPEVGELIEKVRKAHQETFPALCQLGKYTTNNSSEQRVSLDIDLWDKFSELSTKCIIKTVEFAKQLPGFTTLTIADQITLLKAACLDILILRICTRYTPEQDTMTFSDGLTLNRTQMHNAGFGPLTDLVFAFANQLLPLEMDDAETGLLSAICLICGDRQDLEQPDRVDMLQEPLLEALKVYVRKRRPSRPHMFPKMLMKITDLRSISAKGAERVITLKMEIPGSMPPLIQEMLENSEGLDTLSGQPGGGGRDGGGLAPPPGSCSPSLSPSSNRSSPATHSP
How it was run: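 Reporter transcripts, measured by RT-PCR with fluorescent labeling and capillary electrophoresis after 24 h dosing, reflect activity of an exogenous human RARa–GAL4 fusion in transiently transfected HepG2. Fitted for increase relative to DMSO.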

[18] = BSK_3C_Proliferation: Cell Proliferation Assessment in the BioMAP Diversity Plus: 3C Assay (AID 2283006); conditions: primary human endothelial cells (HUVEC);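 for AC50: potency may reflect either rise or fall in cell number versus DMSO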
How it was run: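 Measured here: sulforhodamine B (0.1%) staining of TCA-fixed sub-confluent umbilical vein endothelial cultures 48 h post-dosing, absorbance 560 nm. DMSO served as negative control and baseline; both signal gain and loss were modelled.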

[19] = target: Peroxisome proliferator-activated receptor gamma (Homo sapiens) (UniProt P37231); experiment: ATG_PPARg_TRANS: Attagene TRANS-FACTORIAL HepG2 Assay for human Peroxisome Proliferator-activated Receptor-gamma (PPARg) (AID 2283007; active = hit-call score of the fitted dose curve at least 0.9, where 1 is the maximum)
Chain of Peroxisome proliferator-activated receptor gamma (Homo sapiens) (P37231 whole entry, looked up): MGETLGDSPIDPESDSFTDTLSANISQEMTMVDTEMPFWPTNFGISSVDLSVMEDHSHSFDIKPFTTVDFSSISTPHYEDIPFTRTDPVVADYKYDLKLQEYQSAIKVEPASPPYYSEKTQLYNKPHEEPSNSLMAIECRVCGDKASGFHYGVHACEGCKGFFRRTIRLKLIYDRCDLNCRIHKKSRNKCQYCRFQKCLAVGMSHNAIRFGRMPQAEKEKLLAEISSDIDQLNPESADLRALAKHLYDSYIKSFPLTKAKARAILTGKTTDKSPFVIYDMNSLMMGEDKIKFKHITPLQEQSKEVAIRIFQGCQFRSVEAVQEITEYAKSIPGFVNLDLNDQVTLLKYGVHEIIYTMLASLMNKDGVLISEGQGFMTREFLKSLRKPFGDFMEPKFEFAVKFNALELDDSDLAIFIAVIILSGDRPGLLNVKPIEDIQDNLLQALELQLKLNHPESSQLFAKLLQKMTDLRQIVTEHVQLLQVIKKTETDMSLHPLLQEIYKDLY
How it was run: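 Twenty-four hours after chemical dosing of transiently transfected HepG2 cells, isolated RNA was converted to cDNA, reporter sequences amplified and 6-FAM-labelled, then HpaI-digested and analysed by capillary electrophoresis. Signal increase against DMSO was fitted.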

[20] = target: human Peroxisome Proliferator-activated Receptor alpha (PPARa), PPARA (gene 5465) (UniProt Q07869); experiment: ATG_PPARa_TRANS: Attagene TRANS-FACTORIAL HepG2 Assay for human Peroxisome Proliferator-activated Receptor alpha (PPARa) (AID 2283001; active = hit-call score of the fitted dose curve at least 0.9, where 1 is the maximum)
Chain of human Peroxisome Proliferator-activated Receptor alpha (PPARa), PPARA (gene 5465) (Q07869 whole entry, looked up, the tested form may be a part): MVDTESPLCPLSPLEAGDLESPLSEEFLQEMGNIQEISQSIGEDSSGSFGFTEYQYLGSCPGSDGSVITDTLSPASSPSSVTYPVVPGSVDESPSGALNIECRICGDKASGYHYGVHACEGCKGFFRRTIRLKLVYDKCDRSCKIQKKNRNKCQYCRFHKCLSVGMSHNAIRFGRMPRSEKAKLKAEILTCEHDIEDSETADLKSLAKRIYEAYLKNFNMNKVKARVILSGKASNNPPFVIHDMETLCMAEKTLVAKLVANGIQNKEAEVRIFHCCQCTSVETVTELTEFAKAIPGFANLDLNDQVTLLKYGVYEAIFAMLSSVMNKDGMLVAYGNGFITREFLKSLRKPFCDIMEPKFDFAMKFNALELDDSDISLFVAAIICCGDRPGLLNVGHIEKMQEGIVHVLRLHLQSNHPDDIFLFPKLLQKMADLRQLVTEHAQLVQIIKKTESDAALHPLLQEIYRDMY
How it was run: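 Transfected HepG2 cells treated with test chemical for 24 h. RNA isolated, reverse-transcribed with oligo(dT), PCR-amplified, FAM-labelled and HpaI-digested. Fragments sized by capillary electrophoresis; gain-of-signal fit relative to DMSO.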

Measured: AC50

CCCC(=NOCC)C1=C(O)CC(CC(C)SCC)CC1=O (configuration not stated)
not listed: [20]
inactive: all other assays above

COC(=O)NC(=S)Nc1ccccc1NC(=S)NC(=O)OC
active: [7] 11.6 µM | [8] 30.8 µM
not listed: [16] | [17] | [20]
inactive: all other assays above

COC(=O)c1c(C(F)F)nc(C(F)(F)F)c(C2=NCCS2)c1CC(C)C
active: [7] 2.14 µM | [8] 9.92 µM | [11] 33.4 µM | [13] 6.71 µM | [18] 36.9 µM | [19] 45.5 µM
not listed: [17]
inactive: all other assays above

O=c1n(Cl)c(=O)n(Cl)c(=O)n1Cl
inactive: all assays above

COCC(C)N(C(=O)CCl)c1c(C)csc1C (configuration not stated)
active: [7] 2.31 µM | [19] 3.79 µM
not listed: [13] | [14] | [16] | [17]
inactive: all other assays above

O=P(O)(O)CCCl
inactive: all assays above

CCN(CC)c1nc(C)cc(OP(=S)(OC)OC)n1
active: [1] 62.9 µM | [8] 8.94 µM | [18] 28.7 µM | [19] 46.1 µM
not listed: [13]
inactive: all other assays above

CC(C)Oc1cccc(NC(=O)c2ccccc2C(F)(F)F)c1
active: [7] 6.33 µM | [8] 11.7 µM | [19] 30.9 µM
not listed: [13]
inactive: all other assays above

CCSC(=O)N1CCCCCC1
not listed: [20]
inactive: all other assays above

CCOP(=O)(OCC)Oc1nc(Cl)c(Cl)cc1Cl
active: [7] 33.4 µM | [8] 50 µM | [11] 20 µM | [18] 8.46 µM | [19] 30.8 µM
not listed: [13] | [16] | [17] | [20]
inactive: all other assays above

N#Cc1c[nH]cc1-c1cccc2c1OC(F)(F)O2
active: [1] 7.82 µM | [7] 13.2 µM | [8] 13.9 µM | [11] 12.8 µM | [13] 20 µM | [18] 5.61 µM | [19] 19.5 µM
not listed: [14] | [16] | [17]
inactive: all other assays above

CCOc1nc(F)cc2nc(S(=O)(=O)Nc3c(Cl)cccc3Cl)nn12
active: [2] 0.0229 µM | [19] 24.6 µM
not listed: [13] | [16] | [17]
inactive: all other assays above

CCOP(=S)(OCC)Oc1nc(Cl)n(C(C)C)n1
active: [7] 1.74 µM
not listed: [13] | [14] | [20]
inactive: all other assays above

CO/N=C(/C1=NOCCO1)c1ccccc1Oc1ncnc(Oc2ccccc2Cl)c1F
active: [3] 5.54 µM | [7] 0.946 µM | [8] 0.833 µM | [11] 5.95 µM | [13] 27.8 µM | [18] 17.4 µM
not listed: [16] | [17] | [20]
inactive: all other assays above
